This note sets out measurements from PubChem BioAssay (NCI).

Common to all, as to assay: NCI-60 one-dose screen, 48 h (100 = growth as untreated, 0 = no growth, -100 = all killed)
Holding throughout (settings): 10 µM unless noted

Assay [1] has as its system HCT-15 colon.
Assay [2] has as its system HT29 colon.
Assay [3] deals with SNB-75 CNS.
In assay [4] the test system is SNB-19 CNS.
Assay [5] relates to U251 CNS.
For assay [6], the system named is PC-3 prostate.
The subject of assay [7] is SK-MEL-5 melanoma.
Assay [8] concerns UACC-62 melanoma.
Assay [9] deals with LOX IMVI melanoma.
Assay [10] has as its system SK-MEL-28 melanoma.
Assay [11] concerns SK-MEL-2 melanoma.
In assay [12] the test system is EKVX NSCLC.
In assay [13] the test system is SN12C renal.
Assay [14] deals with UO-31 renal.
Assay [15] has as its system TK-10 renal.
Assay [16] concerns ACHN renal.
In assay [17] the test system is CAKI-1 renal.
Assay [18] deals with A498 renal.
For assay [19], the system named is CCRF-CEM leukemia.
The subject of assay [20] is MOLT-4 leukemia.

SMILES strings stand for the structures. Compounds without any hit were thinned out: in the full panel of roughly 83,000, 20% have a hit.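 Percent growth is the endpoint: 0 to 100 indicates growth inhibition (40 means 60% inhibition), 0 means no net growth, and negative values indicate cell death.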 Unmarked numbers belong to inactive results. Calls of active or inactive are those of the source. How the source made its calls: active means growth percent below 10; inactive means the rest.

On to `COC(C(=O)[C@@H](O)[C@@H](C)O)[C@@H]1Cc2cc3cc(O[C@H]4C[C@@H](O[C@H]5C[C@@H](O)[C@H](O)C(C)O5)[C@H](O)C(C)O4)c(C)c(O)c3c(O)c2C(=O)[C@H]1O[C@H]1C[C@@H](O[C@H]2C[C@@H](O[C@H]3C[C@@H](O)[C@H](OC)C(C)O3)[C@@H](O)C(C)O2)[C@H](O)C(C)O1` (stereo not given in full), for which the growth in [1] was 8.46% (active); in assay [2], -13.6% (active); in assay [3], -57% (active); in assay [4], 12.4%; in assay [5], 2.99% (active); in [6], 11.2%. Moreover, the growth in assay [7] was -36.9% (active); in assay [8], -35.4% (active); in assay [9], -8.28% (active); in [10], -34.1% (active); in [11] it was -43.7% (active); in assay [12] it was 12.3%. The growth was 15.9% in assay [13]; -8.18% (active) in assay [14]; -2% (active) in assay [15]; 4.45% (active) in assay [16]; 13.7% in [17]; -47.5% (active) in [18]. Further, the results for the growth in [19] and in [20] were 9.56% (active) and -6.79% (active), respectively.

As for `CC(=O)OCc1nc(C#N)c(N(C)C)o1`, the growth in assay [1] is 88.6%; in assay [2], 99.2%; in assay [3] it was 81.5%; in assay [4] it was 95.9%; in assay [5] it was 95.5%; in assay [6] it was 104%. The growth in assay [7] is 105%; in assay [8] it was 89.3%; in assay [9], 99.2%; in assay [10] it was 109%; in assay [11], 88.8%; in [12], 90.6%. Further, the growth is 97.7% in [13]; 89.9% in [14]; 84.1% in assay [15]; 98% in [16]; 92.7% in assay [17]; 84.7% in [18]. Further, the growth in assay [19] was 88.2%; in [20], 97.1%.

Consider `CCCNC(=O)Oc1ccc(/C(=C(/C)Cc2ccc(OC)cc2)c2ccc(OCCCN(C)C)cc2)cc1`, for which the growth is 70.3% in assay [1]; 25.7% in [2]; 80.8% in [3]; 88.8% in [4]; 63.5% in assay [5]; 74.4% in [6]. The growth in assay [7] was 86.9%; in assay [8], 102%; in assay [9], 73.4%; in assay [10] it was 94.1%; in assay [11], 96.5%; in assay [12] it was 85.7%. The growth in [13] is 84%; in assay [14] it was 60.6%; in assay [15], 88.3%; in assay [16], 99.4%; in [17], 101%; in assay [18] it was 97.6%. Further, the growth in assay [19] was 56.4%; in [20], 33.1%.

With `O=C1c2cccc(NCCN=Cc3cc(O)ccc3O)c2C(=O)c2c(NCCN=Cc3cc(O)ccc3O)cccc21`, the growth in assay [1] is 23.2%; in assay [2], -22.1% (active); in assay [3], -22% (active); in assay [4], -22.4% (active); in assay [5], -43.8% (active); in [6], -38.4% (active). The growth is 4.84% (active) in assay [7]; 5.11% (active) in [8]; -44.9% (active) in [9]; -30.9% (active) in assay [10]; 20.9% in assay [11]; 3.36% (active) in assay [12]. Moreover, the growth in [13] was -24.7% (active); in [14] it was -18% (active); in assay [15] it was -12.1% (active); in assay [16], 0.31% (active); in [17], -37.1% (active); in [18], -48.6% (active). Also, the growth in assay [19] is -58.7% (active); in [20] it was -53.1% (active).

Turning to `CC1=NN(c2nc(SCC(=O)Nc3nc4ccc(C)cc4s3)nc(-c3ccccc3)c2C#N)C(=O)C1`, the growth in assay [1] is 105%; in assay [2], 104%; in assay [3], 75.4%; in assay [4], 97.3%; in assay [5], 102%; in assay [6], 97.1%. For the same molecule, the growth in [7] was 100%; in assay [8], 94.3%; in [9] it was 101%; in [10], 105%; in assay [11], 111%; in assay [12] it was 106%. Besides, the growth in assay [13] is 95.6%; in assay [14], 67.8%; in [15] it was 131%; in assay [16] it was 96.3%; in assay [17] it was 87.3%; in [18], 101%. In addition, the growth in assay [19] is 107%; in [20], 99.8%.

On to `COc1ccc(-c2nc3c(c(-c4ccccc4)nn3-c3ccccc3)c(-c3ccc(N4CCOCC4)cc3)c2C#N)cc1`, for which the growth in assay [1] is 91.4%; in [2], 105%; in assay [3], 105%; in assay [4] it was 103%; in assay [5] it was 84.8%; in assay [6] it was 101%. For the same molecule, the growth in [7] was 101%; in assay [8], 91.1%; in [9] it was 92.2%; in assay [10], 100%; in assay [11], 106%; in assay [12], 100%. Further, the growth is 97.9% in assay [13]; 103% in [14]; 110% in assay [15]; 104% in assay [16]; 93.7% in assay [17]; 98.2% in assay [18]. Moreover, the growth is 99.6% in assay [19] and 94.4% in [20].

For the molecule `O=C(CSc1nc2sc3c(c2c(=O)n1-c1ccccc1)CCCCC3)N/N=C/c1ccc(F)cc1`, the growth is 48.6% in assay [1]; 26.2% in assay [2]; -65.4% (active) in [3]; 47.4% in assay [4]; 6.96% (active) in assay [5]; 45.8% in assay [6]. In addition, the growth in assay [7] was 50.7%; in [8], 83.5%; in assay [9], 37.1%; in [10] it was 48.9%; in [11], 91.9%; in assay [12], 80%. Further, the growth in assay [13] is 16.3%; in assay [14] it was 88.2%; in assay [15] it was 69.1%; in [16] it was 26.8%; in [17], -13.7% (active); in assay [18] it was 89.7%. Moreover, the results for the growth in [19] and in assay [20] were 46% and 67.1%, respectively.

On to `COc1ccc2c(c1)[n+]([O-])c(C(=O)/C=C/C=C(\Cl)c1cc(OC)c(OC)c(OC)c1)c(C)[n+]2[O-]`, for which the growth in [1] was 95.4%; in assay [2], 101%; in [3], -26% (active); in assay [4] it was 55.9%; in assay [5] it was 8.58% (active); in assay [6] it was 93%. For the same molecule, the growth in assay [7] was 121%; in [8], 68.2%; in [9], 41.7%; in [10], 99.1%; in [11], 47.2%; in assay [12] it was 85.6%. In addition, the growth in [13] was 78.1%; in assay [14], 107%; in assay [15] it was 89.2%; in assay [16], 44.7%; in [17], 79.1%; in assay [18], 96.6%. Further, the growth in assay [19] is 99.8%; in [20] it was 96.1%.
